Data reported in PubChem BioAssay (NCATS).
Results filed as inconclusive are left out. Where a call stands in place of a potency, no number is given. Active and inactive are the calls of the source. Calls come from the whole dose curve; as a rule, active = well fitted inhibition curve with a large enough effect; inconclusive = small, poorly fitted or top-dose-only effect; inactive = flat fitted curve, though single readings scatter.

biological target: Glutathione peroxidase 1 (Homo sapiens) (UniProt P07203); experiment: Primary qHTS Assay for Inhibitors of Recombinant Selenoprotein Glutathione Peroxidase 1 (GPX1) (AID 1845191); details: recombinant GPX1, GR-coupled NADPH fluorescence, 15 min; series mostly up to 48.8 µM; note: nearly all actives have a fitted effect of over 65% in size
Sequence (P07203 whole entry, looked up): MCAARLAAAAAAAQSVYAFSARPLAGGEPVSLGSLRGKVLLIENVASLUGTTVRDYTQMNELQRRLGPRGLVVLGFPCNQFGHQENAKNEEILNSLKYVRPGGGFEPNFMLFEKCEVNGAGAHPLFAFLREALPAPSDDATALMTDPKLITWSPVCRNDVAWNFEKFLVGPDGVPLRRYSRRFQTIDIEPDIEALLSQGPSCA
Summary of the method: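 GR-coupled readout: NADPH consumption tracked by fluorescence, ex 340/em 450 nm, at t=0 and after 15 min at RT. Final mix 10 nM GPX1, 1 mM GSH, 0.5 mM CHP, 0.5 mM NADPH, 100 nM GR, 0.01% BSA, following 30 min enzyme–compound preincubation.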

| Compound | Potency |
| --- | --- |
| COc1cc(/C=C2\CC[C@H]3COC[C@@H](c4cc(F)c(F)c(F)c4)N3C2=O)ccc1-n1cnc(C)c1 | inactive |
| CNC(=O)c1cc(Oc2ccc(NC(=O)c3cccc(C(F)(F)F)c3)cc2)ccn1 | inactive |
| COc1cccc(OCCCN)c1-c1cc(Nc2cnc(C#N)cn2)n[nH]1 | inactive |
| COC(=O)C[C@H]1C(C)(C)[C@H](OC(=O)c2ccccc2)C2CC3=C4CC(=O)O[C@@H](c5ccoc5)[C@]4(C)CCC3[C@@]1(C)C2=O (some centres undefined) | inactive |
| OC[C@H]1O[C@@H](OC/C=C/c2ccc(O)cc2)[C@H](O)[C@@H](O)[C@@H]1O | inactive |
| CC(C)(CO)c1cc2cc(NC(=O)C3(c4ccc5c(c4)OC(F)(F)O5)CC3)c(F)cc2n1CC(O)CO (centres undefined) | inactive |
| C/C=C(\C)C(=O)O[C@H]1C[C@](C)(O)[C@H]2CC=C(C)[C@H]2[C@@H]2OC(=O)[C@H](C)[C@H]21 | inactive |
| Nc1nc(OCc2cc(Br)cs2)c2[nH]cnc2n1 | inactive |
| CC(C)(Cc1ccccc1)NCC(O)c1ccc(O)c(NS(C)(=O)=O)c1 (centres undefined) | inactive |
| C=C1CCCC2(C)CCC(C(C)(C)OC3OC(C)C(O)C(O)C3OC(=O)/C(C)=C\C)CC12 (centres undefined) | inactive |
| C=C1C(=O)OC2/C=C(\COC(C)=O)CC/C=C(\C=O)CC(OC(=O)CC(C)C)C12 (centres undefined) | inactive |
| NC(=O)c1nc(Nc2ccccc2)sc1NC(=O)C1CCCCC1 | inactive |
| CNCc1cc(-c2ccccc2F)n(S(=O)(=O)c2cccnc2)c1 | inactive |
| O=C(CNC(=O)c1cccc(C(F)(F)F)c1)N[C@@H]1CCN(Cc2ccc(Cl)cc2)C1 | inactive |
